From the supplement of paper PMC10849652
Targets with a hit are over-represented here; the source holds about 8,800 in all. About 0.5% of all pairs of compound and target were hits.

Compound: O=C1NC(=O)C(c2cnc3ccccn23)=C1c1cn2c3c(cc(F)cc13)CN(C(=O)N1CCCCC1)CC2
Assay: log2 fold change, soluble protein after heating vs DMSO (PISA); higher = thermal stabilisation; K562 lysate, 10 uM; active = over 0.2 and 3.5 SD of the protein, either way, in both replicates (recomputed)
Summary of the method: (§1)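 Log-two fold change in thermal stability relative to solvent controls is reported from duplicates. For each sample, crude K562 extract from dounce-homogenised pellets in PBS pH 7.4 with 1 mM MgCl2, at 1 mg/mL protein, was treated with 10 μM compound for 30 min. Aliquots heated for 3 min across 48°C-58°C were pooled, brought to 0.5% NP-40 at 4°C and cleared at 21,000xg for 90 min. The supernatant was quantified by TMTpro 16plex LC-MS/MS with channel sums equalised.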

Sequence of UniProt P35250 (P35250 whole entry, looked up): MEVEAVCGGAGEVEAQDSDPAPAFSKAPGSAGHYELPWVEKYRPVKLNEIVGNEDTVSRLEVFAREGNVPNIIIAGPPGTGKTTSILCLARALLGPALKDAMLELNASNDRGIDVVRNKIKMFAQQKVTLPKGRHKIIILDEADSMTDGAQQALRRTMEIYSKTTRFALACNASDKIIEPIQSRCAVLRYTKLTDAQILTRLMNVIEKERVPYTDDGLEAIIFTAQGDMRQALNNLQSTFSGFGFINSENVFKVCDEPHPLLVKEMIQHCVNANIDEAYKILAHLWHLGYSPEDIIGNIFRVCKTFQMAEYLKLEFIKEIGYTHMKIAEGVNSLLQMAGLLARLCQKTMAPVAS
Sequence of UniProt Q15418 (Q15418 whole entry, looked up): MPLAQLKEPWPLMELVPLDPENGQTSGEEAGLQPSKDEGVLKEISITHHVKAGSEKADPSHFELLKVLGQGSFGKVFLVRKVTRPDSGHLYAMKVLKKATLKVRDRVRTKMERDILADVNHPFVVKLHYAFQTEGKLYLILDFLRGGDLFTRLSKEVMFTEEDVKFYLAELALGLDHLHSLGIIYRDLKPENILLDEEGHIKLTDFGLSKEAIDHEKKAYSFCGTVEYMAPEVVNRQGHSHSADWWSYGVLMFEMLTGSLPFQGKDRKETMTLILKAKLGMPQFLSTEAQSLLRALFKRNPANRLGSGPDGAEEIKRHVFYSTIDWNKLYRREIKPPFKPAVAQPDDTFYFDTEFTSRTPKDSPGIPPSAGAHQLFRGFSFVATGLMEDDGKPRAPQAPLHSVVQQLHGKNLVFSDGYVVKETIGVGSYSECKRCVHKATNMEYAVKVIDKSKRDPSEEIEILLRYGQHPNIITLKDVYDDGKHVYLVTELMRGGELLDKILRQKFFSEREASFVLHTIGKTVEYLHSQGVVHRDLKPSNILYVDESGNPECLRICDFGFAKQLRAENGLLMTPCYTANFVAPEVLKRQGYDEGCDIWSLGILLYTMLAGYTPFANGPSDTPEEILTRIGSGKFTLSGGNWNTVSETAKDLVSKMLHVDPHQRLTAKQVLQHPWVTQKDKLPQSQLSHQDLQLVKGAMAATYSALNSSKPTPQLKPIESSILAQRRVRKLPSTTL
Sequence of UniProt Q9NTN9 (Q9NTN9 whole entry, looked up): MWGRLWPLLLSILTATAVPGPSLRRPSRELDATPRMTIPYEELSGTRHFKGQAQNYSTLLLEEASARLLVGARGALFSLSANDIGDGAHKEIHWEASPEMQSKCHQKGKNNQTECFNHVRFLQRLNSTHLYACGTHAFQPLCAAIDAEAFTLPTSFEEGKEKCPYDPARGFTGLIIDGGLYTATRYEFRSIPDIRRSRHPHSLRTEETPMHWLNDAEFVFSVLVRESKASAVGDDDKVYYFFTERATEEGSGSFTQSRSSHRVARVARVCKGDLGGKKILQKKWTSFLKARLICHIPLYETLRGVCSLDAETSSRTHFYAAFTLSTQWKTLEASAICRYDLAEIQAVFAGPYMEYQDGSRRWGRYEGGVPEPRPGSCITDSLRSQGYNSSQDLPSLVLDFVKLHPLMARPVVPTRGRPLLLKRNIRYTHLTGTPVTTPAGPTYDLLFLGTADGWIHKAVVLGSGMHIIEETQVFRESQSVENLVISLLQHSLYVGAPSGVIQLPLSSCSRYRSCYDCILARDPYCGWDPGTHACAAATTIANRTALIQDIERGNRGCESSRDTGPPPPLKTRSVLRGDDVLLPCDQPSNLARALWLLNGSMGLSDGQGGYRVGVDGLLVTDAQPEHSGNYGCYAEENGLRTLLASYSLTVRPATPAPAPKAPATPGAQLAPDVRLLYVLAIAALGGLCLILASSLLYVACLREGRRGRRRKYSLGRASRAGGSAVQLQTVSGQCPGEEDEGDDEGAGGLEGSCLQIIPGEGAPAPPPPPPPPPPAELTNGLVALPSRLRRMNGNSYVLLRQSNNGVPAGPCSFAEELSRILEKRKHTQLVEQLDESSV
Sequence of UniProt Q86X10 (Q86X10 whole entry, looked up): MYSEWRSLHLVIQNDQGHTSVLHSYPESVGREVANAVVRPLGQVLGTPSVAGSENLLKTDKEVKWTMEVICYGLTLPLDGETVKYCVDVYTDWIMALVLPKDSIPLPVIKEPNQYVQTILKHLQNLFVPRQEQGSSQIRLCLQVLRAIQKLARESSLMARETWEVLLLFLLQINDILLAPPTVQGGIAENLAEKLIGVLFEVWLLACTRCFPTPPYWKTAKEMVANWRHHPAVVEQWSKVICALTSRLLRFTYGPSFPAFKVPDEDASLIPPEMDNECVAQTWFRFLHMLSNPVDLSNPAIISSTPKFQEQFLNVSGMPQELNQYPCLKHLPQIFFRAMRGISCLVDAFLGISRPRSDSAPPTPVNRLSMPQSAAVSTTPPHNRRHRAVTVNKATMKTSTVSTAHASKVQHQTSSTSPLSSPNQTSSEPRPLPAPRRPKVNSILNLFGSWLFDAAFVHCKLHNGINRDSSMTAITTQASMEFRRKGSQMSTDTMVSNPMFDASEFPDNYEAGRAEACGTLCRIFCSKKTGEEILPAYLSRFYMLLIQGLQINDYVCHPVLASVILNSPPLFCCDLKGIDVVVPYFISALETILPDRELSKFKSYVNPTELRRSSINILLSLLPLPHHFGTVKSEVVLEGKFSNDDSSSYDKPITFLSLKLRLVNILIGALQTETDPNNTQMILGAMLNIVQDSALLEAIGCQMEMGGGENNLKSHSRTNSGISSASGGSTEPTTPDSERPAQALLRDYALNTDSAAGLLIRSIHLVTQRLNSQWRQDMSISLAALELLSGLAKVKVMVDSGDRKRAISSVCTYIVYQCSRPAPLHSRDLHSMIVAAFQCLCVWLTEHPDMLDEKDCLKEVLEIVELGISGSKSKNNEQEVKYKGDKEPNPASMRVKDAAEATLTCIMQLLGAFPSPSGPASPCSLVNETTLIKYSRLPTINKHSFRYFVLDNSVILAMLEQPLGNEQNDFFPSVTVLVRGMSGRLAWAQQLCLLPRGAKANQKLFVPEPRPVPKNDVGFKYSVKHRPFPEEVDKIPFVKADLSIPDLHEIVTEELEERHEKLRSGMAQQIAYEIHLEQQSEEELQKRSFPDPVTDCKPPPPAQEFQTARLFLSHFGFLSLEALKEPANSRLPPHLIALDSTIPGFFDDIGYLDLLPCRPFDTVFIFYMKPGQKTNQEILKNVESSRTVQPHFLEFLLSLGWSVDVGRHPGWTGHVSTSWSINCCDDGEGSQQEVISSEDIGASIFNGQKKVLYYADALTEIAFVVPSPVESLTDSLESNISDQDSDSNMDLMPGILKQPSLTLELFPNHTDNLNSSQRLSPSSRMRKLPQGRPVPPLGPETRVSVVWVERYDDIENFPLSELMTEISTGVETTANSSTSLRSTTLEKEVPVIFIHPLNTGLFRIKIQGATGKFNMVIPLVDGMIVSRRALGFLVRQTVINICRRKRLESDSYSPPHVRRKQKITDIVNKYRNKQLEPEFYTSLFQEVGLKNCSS
Sequence of UniProt Q6NUM9 (Q6NUM9 whole entry, looked up): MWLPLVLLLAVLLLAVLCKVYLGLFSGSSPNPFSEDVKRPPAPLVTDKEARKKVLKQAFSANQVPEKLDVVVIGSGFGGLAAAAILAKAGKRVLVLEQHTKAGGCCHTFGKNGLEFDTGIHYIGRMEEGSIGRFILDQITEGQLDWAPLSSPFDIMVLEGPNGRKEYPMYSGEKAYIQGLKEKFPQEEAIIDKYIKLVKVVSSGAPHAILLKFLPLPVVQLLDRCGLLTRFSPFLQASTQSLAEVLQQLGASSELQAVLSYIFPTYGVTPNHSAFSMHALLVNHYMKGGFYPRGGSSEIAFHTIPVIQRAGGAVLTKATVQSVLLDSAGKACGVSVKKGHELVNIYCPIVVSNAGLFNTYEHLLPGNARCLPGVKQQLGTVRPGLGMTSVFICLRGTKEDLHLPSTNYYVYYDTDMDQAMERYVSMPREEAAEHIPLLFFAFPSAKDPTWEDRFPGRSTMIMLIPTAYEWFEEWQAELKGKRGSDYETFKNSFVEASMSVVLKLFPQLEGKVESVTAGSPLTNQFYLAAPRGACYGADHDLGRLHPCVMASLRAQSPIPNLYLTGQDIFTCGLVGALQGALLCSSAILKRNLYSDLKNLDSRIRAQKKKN
Sequence of UniProt Q02094 (Q02094 whole entry, looked up): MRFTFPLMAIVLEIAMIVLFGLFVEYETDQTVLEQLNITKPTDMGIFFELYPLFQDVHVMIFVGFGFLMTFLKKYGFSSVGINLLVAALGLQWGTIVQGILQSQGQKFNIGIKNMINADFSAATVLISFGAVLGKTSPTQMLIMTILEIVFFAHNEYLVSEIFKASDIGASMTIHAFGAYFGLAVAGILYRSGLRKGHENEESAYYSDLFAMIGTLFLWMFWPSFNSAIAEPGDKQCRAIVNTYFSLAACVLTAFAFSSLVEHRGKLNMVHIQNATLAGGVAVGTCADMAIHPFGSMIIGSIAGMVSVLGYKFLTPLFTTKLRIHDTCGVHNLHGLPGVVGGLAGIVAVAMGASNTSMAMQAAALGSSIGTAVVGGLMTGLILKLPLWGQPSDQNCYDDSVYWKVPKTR
Sequence of UniProt Q9Y3Z3 (Q9Y3Z3 whole entry, looked up): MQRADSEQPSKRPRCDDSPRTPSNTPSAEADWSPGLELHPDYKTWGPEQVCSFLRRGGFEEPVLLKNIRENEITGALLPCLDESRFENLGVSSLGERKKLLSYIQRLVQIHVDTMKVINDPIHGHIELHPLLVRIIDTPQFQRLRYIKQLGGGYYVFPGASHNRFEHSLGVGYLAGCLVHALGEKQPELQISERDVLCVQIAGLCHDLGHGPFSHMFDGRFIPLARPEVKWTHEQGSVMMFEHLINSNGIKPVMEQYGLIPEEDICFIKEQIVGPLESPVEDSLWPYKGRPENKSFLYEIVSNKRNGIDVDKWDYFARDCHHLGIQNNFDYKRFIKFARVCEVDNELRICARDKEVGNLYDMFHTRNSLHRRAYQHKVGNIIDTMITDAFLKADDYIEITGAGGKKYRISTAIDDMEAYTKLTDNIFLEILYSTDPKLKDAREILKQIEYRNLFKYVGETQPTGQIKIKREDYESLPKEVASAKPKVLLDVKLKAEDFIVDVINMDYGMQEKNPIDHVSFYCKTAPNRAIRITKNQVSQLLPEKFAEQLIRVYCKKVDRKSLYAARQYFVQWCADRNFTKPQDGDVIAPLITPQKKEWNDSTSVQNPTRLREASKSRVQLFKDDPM

log2 fold change, inactive:
RHAG (UniProt Q02094) 0.015
RPS26P11 (UniProt Q5JNZ5) -0.113
RPL37A (UniProt P61513) 0.093
SCAF1 (UniProt Q9H7N4) -0.04
RPS4X (UniProt P62701) 0.015
RAP1GAP isoform 4 (UniProt P47736) 0.022
RMI2 (UniProt Q96E14) 0.041
RAF1 isoform 2 (UniProt P04049) 0.068
RAP1B (UniProt P61224) -0.024
RAB6D (UniProt Q53S08) -0.011
RFC2 (UniProt P35250) -0.017
RIPK1 (UniProt Q13546) -0.013
RIOK2 (UniProt Q9BVS4) 0.008
SEMA4G isoform 2 (UniProt Q9NTN9) 0.103
RPL27 (UniProt P61353) 0.013
RPS6KA1 (UniProt Q15418) 0.123
RAP1B (UniProt F5GZG1) -0.099
REEP6 (UniProt Q96HR9) -0.028
RBM23 isoform 2 (UniProt Q86U06) -0.113
SAMHD1 (UniProt Q9Y3Z3) 0.032
SAR1A (UniProt Q9NR31) -0.039
SAMD4A (UniProt Q9UPU9) 0.014
S100A11 (UniProt P31949) 0.046
RETSAT (UniProt Q6NUM9) 0.058
RBM4 (UniProt Q9BWF3) -0.097
RALGAPB (UniProt Q86X10) -0.017
RAPGEF2, A0A2R8YGD3 0.015
SCO1 (UniProt O75880) -0.052
RPLP0P6 (UniProt Q8NHW5) -0.003
SDHA (UniProt P31040) -0.028
RFC3 (UniProt P40938) 0.006
RAB8B (UniProt Q92930) 0
RCC1 isoform 2 (UniProt P18754) 0.051

Compound: c1cn2cc(-c3ccc4cn[nH]c4c3)nc(Nc3ccc(N4CCOCC4)cc3)c2n1 [entospletinib]
Assay: as above
Summary of the method: as §1

log2 fold change, inactive:
RHAG (UniProt Q02094) -0.03
RPS26P11 (UniProt Q5JNZ5) -0.035
RPL37A (UniProt P61513) -0.005
SCAF1 (UniProt Q9H7N4) 0.025
RPS4X (UniProt P62701) 0.016
RAP1GAP isoform 4 (UniProt P47736) -0.012
RMI2 (UniProt Q96E14) -0.01
RAF1 isoform 2 (UniProt P04049) -0.015
RAP1B (UniProt P61224) -0.012
RAB6D (UniProt Q53S08) -0.01
RFC2 (UniProt P35250) 0.004
RIPK1 (UniProt Q13546) 0.011
RIOK2 (UniProt Q9BVS4) 0.315
SEMA4G isoform 2 (UniProt Q9NTN9) -0.09
RPL27 (UniProt P61353) 0.009
RPS6KA1 (UniProt Q15418) -0.038
RAP1B (UniProt F5GZG1) -0.026
REEP6 (UniProt Q96HR9) -0.059
RBM23 isoform 2 (UniProt Q86U06) 0.037
SAMHD1 (UniProt Q9Y3Z3) 0.031
SAR1A (UniProt Q9NR31) -0.089
SAMD4A (UniProt Q9UPU9) -0.053
S100A11 (UniProt P31949) -0.045
RETSAT (UniProt Q6NUM9) 0.036
RBM4 (UniProt Q9BWF3) 0.001
RALGAPB (UniProt Q86X10) -0.029
RAPGEF2, A0A2R8YGD3 -0.046
SCO1 (UniProt O75880) 0
RPLP0P6 (UniProt Q8NHW5) 0.017
SDHA (UniProt P31040) -0.006
RFC3 (UniProt P40938) 0.018
RAB8B (UniProt Q92930) -0.021
RCC1 isoform 2 (UniProt P18754) -0.014
